Results: PubChem BioAssay (EPA / NIEHS)
The source made the active and inactive calls. The calls were made as follows: active = hit-call score of the fitted dose curve at least 0.9, where 1 is the maximum; inactive = score below 0.9.

Test: ATG_TA_CIS: Attagene CIS-FACTORIAL HepG2 Assay for human TA Basal Promoter (AID 2282964)
Details: HepG2 Attagene CIS-factorial TA basal promoter reporter; actives raise or lower the signal
Description: ATG_CIS is a cell-based, multiplexed-readout assay that uses HepG2, a human liver cell line, with measurements taken at 24 hours after chemical dosing in a 24-well plate.ATG_TA_CIS is one of 52 assay component(s) measured or calculated from the ATG_CIS assay. It is designed to make measurements of mRNA induction, a form of inducible reporter, as detected with fluorescence intensity signals by Reverse transcription polymerase chain reaction (RT-PCR) and Capillary electrophoresis technology.Data from the assay component ATG_TA_CIS was analyzed into 1 assay endpoint. This assay endpoint, ATG_TA_CIS, was analyzed with bidirectional fitting relative to DMSO as the negative control and baseline of activity. Using a type of inducible reporter, measures of mRNA for gain or loss-of-signal activity can be used to understand the background control at the transcription factor-level as they relate to the gene . Furthermore, this assay endpoint can be referred to as a secondary readout, because this assay has produced multiple assay endpoints where this one serves a background control function. To generalize the intended target to other relatable targets, this assay endpoint is annotated to the background measurement intended target family, where the subfamily is internal marker.
Human liver HepG2 cells are transiently transfected with multiple reporter transcription units (MRTUs) in 6-well plates using FuGene 6 reagent (Roche; 3 ml FuGene/1 mg DNA). The MRTU constructs are regulated by a cis-regulating element (promoter). […] A major difference between the CIS and TRANS system is that in CIS activities of endogenous TFs are measured, whereas the TRANS assay evaluates changes in activities of exogenous, chimeric NR-Gal4 proteins. […] At the end of 24 hour incubation, total RNA was isolated using TriZol reagent (Invitrogen). The isolated RNA is then reverse-transcribed using oligo(dT) primer and Mo-MLV reverse transcriptase (Invitrogen) with DNAse I (Ambion) treatment for 30 min. The one-tenth of the produced cDNA was amplified by PCR using Taq DNA polymerase (Invitrogen) and two reporter sequence-specific primers. The PCR products were fluorescently labeled by primer extension with 6-arboxyfluorescein (6-FAM) 5'-labeled reporter sequence-specific primer (2 min at 95 C, 20 s at 68 C and 10 min at 72 C) and these products were digested with 5U of HpaI (New England Biolabs) for 2h at 37 C. The fragments were purified using Qiaquick PCR columns (Qiagen), analyzed on an ABI 3130xL genetic analyzer (Applied Biosystems) with peak positions identified by using a set of X-rhodamine (ROX)-labeled MapMarker1000 molecular weight standards (BioVentures). The raw capillary electrophoresis data was processed using Attagraph software (Attagene).
In the case of O=Cc1ccccc1O, the outcome is reported as “inactive”. For CN1CCc2cccc3c2[C@H]1Cc1ccc(O)c(O)c1-3, the outcome was “inactive”. With CNC(=C[N+](=O)[O-])NCCSCc1ccc(CN(C)C)o1 the outcome was “inactive”. For CCC(CC)CO, the outcome was “inactive”. In the case of CCCCCCCCCCO[C@@H]1O[C@H](CO)[C@@H](O)[C@H](O)[C@H]1O, the outcome is reported as “inactive”. For CCC=C(C)C=O, the outcome was “inactive”. In the case of CC(C)N(c1ccccc1)C(C)C, the outcome is reported as “inactive”. For C=CC(C)(CCC=C(C)C)OC(=O)CC (stereo not given), the outcome was “inactive”. In the case of CC(=O)C1=C(C)[C@@H]2C[C@@]3(C1)[C@H](C)CC[C@H]3C2(C)C, the AC50 is reported as 159 µM (active). With NC(=O)c1cnccn1 the outcome was “inactive”. In the case of CCCOC(=O)CC, the outcome is reported as “inactive”. For CCn1cc(C(=O)O)c(=O)c2ccc(C)nc21, the outcome was “inactive”. In the case of C=C(C)C(=O)OCCOCCOC(=O)C(=C)C, the outcome is reported as “inactive”. In the case of COc1ccc(C(C)=O)cc1, the outcome is reported as “inactive”. For C=C(C)C(N)=O, the outcome was “inactive”. In the case of CCCCC(CC)COCCO (stereo not given), the outcome is reported as “inactive”. In the case of C=C/C(C)=C/C/C=C(\C)CCC=C(C)C, the outcome is reported as “inactive”. In the case of CC1=CC(C)C(C=O)C(C)C1 (stereo not given) (tested in a mixture with another compound), the outcome is reported as “inactive”. For CC(O)CN (stereo not given), the outcome was “inactive”. For Cc1ccncc1, the outcome was “inactive”. With CCC(C)C1CCCCC1=O (stereo not given) the outcome was “inactive”. With CCCCCC(=O)O[C@]1(C(C)=O)CC[C@H]2[C@@H]3CCC4=CC(=O)CC[C@]4(C)[C@H]3CC[C@@]21C the AC50 was 60 µM (active). With Cc1ccc(C(C)(C)O)cc1 the outcome was “inactive”. For C=COCC1CCC(COC=C)CC1 (stereo not given), the outcome was “inactive”. With c1ccc2c(c1)-c1ccc3ccc4cccc5cc-2c1c3c45 the outcome was “inactive”. For CCCCCCOc1ccc(O)cc1, the AC50 was 39.2 µM (active). In the case of c1ccc2scnc2c1, the outcome is reported as “inactive”. For NC(=O)NC(N)=O, the outcome was “inactive”. For CCCCCC#CC(=O)OC, the outcome was “inactive”. With CCc1cccc(O)c1 the outcome was “inactive”. For CCCCCCCCCO, the outcome was “inactive”. For CCCC1CCC(=O)CC1, the outcome was “inactive”. In the case of CCCCN(CCCC)CCCCCCN(CCCC)CCCC, the outcome is reported as “inactive”. In the case of O=S1(=O)CC=CC1, the outcome is reported as “inactive”. With C=C(C)C(=O)OCCC[Si](OC)(OC)OC the outcome was “inactive”. With CC(=O)N(C)C the outcome was “inactive”. For CCCCCC1CCC(=O)O1 (stereo not given), the outcome was “inactive”. With CN(C)C(=O)Nc1ccccc1 the outcome was “inactive”. In the case of CC(=O)OC/C=C(C)/C=C/C=C(C)/C=C/C1=C(C)CCCC1(C)C, the outcome is reported as “inactive”. In the case of [Na+], the outcome is reported as “inactive”.
